# Where “and” joins values, the source holds several entries; their conditions need not be identical. Identical values can stand only once. Records with an inconclusive call do not appear. A number with no mark means an inactive call. Calls of active or inactive are those of the source. Calls come from the whole dose curve; as a rule, active = well fitted curve in the direction sought with a large enough effect; inconclusive = small, poorly fitted or top-dose-only effect, or another doubt; inactive = no such curve, though single readings can be large; an effect the other way counts as inactive or inconclusive.
# Columns and labels:
# [1] = biological target: Cellular tumor antigen p53 (Homo sapiens) (UniProt P04637); experiment: Primary qHTS for small molecule compounds that upregulate eGFP-tagged delta133p53alpha (in N-terminal) cells. (AID 2060322); conditions: NCI-H358 eGFP-delta133p53alpha fluorescence, 24 h; activation: active compounds read high; note: nearly all actives have a fitted effect of over 75% in size; note: potency is the fitted concentration of half-maximal effect;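 for activation: series mostly up to about 56 µM; 0% = DMSO vehicle and 100% = reference activator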
# In short: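 NCI-H358 cells pre-induced 24 h with 10 ng/ml doxycycline to express N-terminal eGFP-delta133p53alpha, then dosed 24 h at 37C without doxycycline; fixed, Hoechst-stained, GFP intensity by laser scanning cytometry, normalized to DMSO (0%) and 57.5 uM 5-azacytidine (100%).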
# [2] = biological target: Aldehyde dehydrogenase, mitochondrial (Homo sapiens) (UniProt P05091); experiment: qHTS for Inhibitors of the Aldehyde Dehydrogenase Family (ALDH2) Primary screen (AID 2061308);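 note: plate controls were vehicle for no effect and reference inhibitor for full effect; nearly all actives have a fitted effect of over 55% in size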
# [3] = biological target: Retinaldehyde dehydrogenase 3 (Homo sapiens) (UniProt P47895); experiment: qHTS for Inhibitors of the Aldehyde Dehydrogenase Family (ALDH1A3) Primary screen (AID 2061315);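 note: plate controls were DMSO vehicle for no effect and reference inhibitor for full effect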
# [4] = BET inhibitor-based combinations targeting novel dependencies in MECOM-rearranged (r) AML: SET-2 cell line (AID 2202231); conditions: SET-2 AML cells viability, CellTiter-Glo luminescence, 48 h; viability: active compounds read low, concentration not given here; note: nearly all actives have a fitted effect of over 35% in size; note: potency is the fitted concentration of half-maximal effect;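 for viability: plate controls were DMSO treated cells for no effect and wells without cells for full effect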
# In short: (§1)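 Readout: CellTiter-Glo luminescence. Exposure: 48 h, 11 concentrations, 500 cells/well. Metric: AUC and within-line Z-AUC after DMSO/empty-well normalization.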
# [5] = BET inhibitor-based combinations targeting novel dependencies in MECOM-rearranged (r) AML: OCI-AML3 cell line (AID 2202232); conditions: Potency: OCI-AML3 viability; note: nearly all actives have a fitted effect of over 35% in size; note: potency is the fitted concentration of half-maximal effect
# In short: as §1
# [6] = BET inhibitor-based combinations targeting novel dependencies in MECOM-rearranged (r) AML: HNT-34 cell line (AID 2202234); note: nearly all actives have a fitted effect of over 35% in size; note: potency is the fitted concentration of half-maximal effect
# In short: (§2)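 Seeding density was 500 cells/well, and drug exposure lasted 48 hr under standard culture conditions. Read-out used CellTiter-Glo reagent with a 15 min room-temperature incubation before luminescence measurement; AUC and Z-AUC summarize the normalized responses.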
# [7] = BET inhibitor-based combinations targeting novel dependencies in MECOM-rearranged (r) AML: AML-191 cell line (AID 2202236; note: nearly all actives have a fitted effect of over 35% in size; note: potency is the fitted concentration of half-maximal effect)
# In short: as §1
# [8] = BET inhibitor-based combinations targeting novel dependencies in MECOM-rearranged (r) AML: AML-194 cell line (AID 2202237; note: nearly all actives have a fitted effect of over 40% in size; note: potency is the fitted concentration of half-maximal effect)
# In short: as §1
# [9] = BET inhibitor-based combinations targeting novel dependencies in MECOM-rearranged (r) AML: MV-4-11 cell line (AID 2202233); note: nearly all actives have a fitted effect of over 45% in size; note: potency is the fitted concentration of half-maximal effect
# In short: as §2
# [10] = BET inhibitor-based combinations targeting novel dependencies in MECOM-rearranged (r) AML: UCSD-AML1 cell line (AID 2202235); note: nearly all actives have a fitted effect of over 40% in size; note: potency is the fitted concentration of half-maximal effect
# In short: as §2
# Cellular tumor antigen p53 (Homo sapiens), sequence (P04637 whole entry, looked up): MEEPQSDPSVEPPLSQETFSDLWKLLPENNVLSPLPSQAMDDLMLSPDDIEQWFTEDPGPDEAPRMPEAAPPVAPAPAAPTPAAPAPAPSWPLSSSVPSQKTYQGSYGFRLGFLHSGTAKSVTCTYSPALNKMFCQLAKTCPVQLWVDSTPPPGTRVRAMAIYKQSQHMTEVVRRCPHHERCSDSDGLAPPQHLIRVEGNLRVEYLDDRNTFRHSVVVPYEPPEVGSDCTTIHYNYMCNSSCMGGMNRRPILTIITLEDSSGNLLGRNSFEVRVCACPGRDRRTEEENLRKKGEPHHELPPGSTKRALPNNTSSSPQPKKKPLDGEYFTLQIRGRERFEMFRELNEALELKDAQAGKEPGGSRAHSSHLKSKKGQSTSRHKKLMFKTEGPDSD
SMILES,Potency [1],Potency [2],Potency [3],Potency [4],Potency [5],Potency [6],Potency [7],Potency [8],activation [1],viability [4],Potency [9],Potency [10]
CN1CCN(c2ccc(C(=O)Nc3n[nH]c4ccc(Cc5cc(F)cc(F)c5)cc34)c(NC3CCOCC3)c2)CC1,30.1 µM (active) and 216 nM (active),inactive,inactive,16.6 µM (active),11.8 µM (active),5.9 µM (active),5.25 µM (active),1.48 µM (active),–,–,–,–
CNc1nc(Nc2ccc(C(=O)N3CCOCC3)cc2OC)ncc1Cl,–,inactive,inactive,–,inactive,–,inactive,inactive,-0.44% and -2.68%,93.5%,–,–
Cc1c(C(=O)N2CCOc3ccc(-c4ccc(N)nc4)cc3C2)ccc(S(C)(=O)=O)c1F,26.9 µM (active),inactive,inactive,13.2 µM (active),–,2.95 µM (active),1.86 µM (active),–,–,–,6.61 µM (active),0.742 µM (active)
Cc1cc(-c2cc(OC(=O)c3ccccc3)ccc2Cl)cc2nnc(Nc3ccc(OCCN4CCCC4)cc3)nc12,–,inactive,inactive,–,–,0.456 µM (active),–,–,-29.5%,115%,inactive,–
Cc1sc2c(c1C)C(c1ccc(Cl)cc1)=N[C@@H](CC(=O)Nc1ccc(OCCOCCOCCOCCNc3cccc4c3C(=O)N(C3CCC(=O)NC3=O)C4=O)cc1)c1nnc(C)n1-2 (some centres not stated),–,inactive,inactive,1.05 µM (active),–,0.0148 µM (active),0.0833 µM (active),0.0525 µM (active),59%,–,0.0417 µM (active),0.0209 µM (active)
COc1ccc(C(=O)C2CCN(CC(=O)N(Cc3nc4c(c(=O)[nH]3)COCC4)CC3CC3)CC2)cc1,–,inactive,inactive,–,–,inactive,–,inactive,25.7%,110%,inactive,inactive
CC[C@H](C)C(=O)O[C@H]1C[C@@H](C)C=C2C=C[C@H](C)[C@H](CC[C@@H]3C[C@@H](O)CC(=O)O3)[C@H]21,–,inactive,inactive,–,–,5.9 µM (active),10.5 µM (active),inactive,-14.1% and 11.5% and 5.34%,109%,10.5 µM (active),9.34 µM (active)
COc1cc(CNC(=O)CCCC/C=C/C(C)C)ccc1O,–,inactive,inactive,14.8 µM (active),inactive,6.61 µM (active),–,10.5 µM (active),-7.14%,–,–,–
CCCCN(CCCC)C(=O)CN1C[C@H](c2ccc3c(c2)OCO3)[C@@H](C(=O)O)[C@@H]1c1ccc(OC)cc1,–,inactive,inactive,–,–,inactive,inactive,inactive,-2.39% and -6.46%,107%,inactive,inactive
CCOc1cc2ncc(C#N)c(Nc3ccc(F)c(Cl)c3)c2cc1NC(=O)/C=C/CN(C)C,13.5 µM (active),inactive,inactive,5.9 µM (active),–,0.296 µM (active),4.68 µM (active),5.25 µM (active),–,–,0.934 µM (active),1.48 µM (active)
Cc1ncc(NC(=O)c2ccc(CN3CCN(C)CC3)c(C(F)(F)F)c2)cc1Nc1nccc(-c2cccnc2)n1,23.9 µM (active),inactive,inactive,23.5 µM (active),14.8 µM (active),0.0295 µM (active),18.6 µM (active),–,–,–,–,–
Cn1c(=O)n(-c2ccc(C(C)(C)C#N)cc2)c2c3cc(-c4cnc5ccccc5c4)ccc3ncc21,–,inactive,inactive,0.17 µM (active),–,0.135 µM (active),0.0428 µM (active),–,13% and 27.3%,–,0.17 µM (active),0.0428 µM (active)
CC1c2ccccc2CN1NC(=O)c1ccc(Cl)c(S(N)(=O)=O)c1 (configuration not stated),–,inactive,inactive,–,–,inactive,–,–,6.69%,109%,inactive,inactive
CCC(=O)N[C@H]1CC[C@H](C(=O)N(C)c2ccc(-c3nc4ccccc4o3)cc2)C1,–,inactive,inactive,–,18.6 µM (active),–,20.9 µM (active),–,18%,98.9%,–,inactive
CC1(C)CNc2cc(NC(=O)c3cccnc3NCc3ccncc3)ccc21,–,inactive,inactive,–,inactive,–,–,inactive,-11.7% and 7.64%,63%,–,–
C1=C/COCc2cc(ccc2OCCN2CCCC2)Nc2nccc(n2)-c2cccc(c2)COC/1,15.3 µM (active),inactive,inactive,4.17 µM (active),–,2.09 µM (active),1.86 µM (active),2.35 µM (active),–,–,0.0132 µM (active),1.18 µM (active)
COc1ccccc1[C@H](c1cccc2ccccc12)[C@@](C)(C#N)C(=O)N1CCC(c2cccc(C(F)(F)F)c2)CC1,–,inactive,inactive,–,–,13.2 µM (active),inactive,–,0.109%,110%,5.25 µM (active),inactive

# Source: PubChem BioAssay (NCATS)
